Data reported in PubChem BioAssay (NCI).
Values joined by “and” are separate entries in the source; they are usually repeats but may differ in a detail not shown here. Identical values can stand only once. Compounds without any hit were thinned out: in the full panel of roughly 79,000, 15% have a hit. The source holds several records for some structures; these can differ, active in one and inactive in another. Active and inactive are the calls of the source. Cut-off read from the data, not from the text of the source: active = growth inhibition above about 70%; inactive = the rest.

What was measured:
[1] = NCI Yeast Anticancer Drug Screen. Data for the rad50 strain (AID 155);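 note: 0% = growth of vehicle-only cultures of the same strain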; details: S. cerevisiae rad50 strain growth inhibition, stronger effect = higher value
Summary of the method: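 Relative growth inhibition (compound vs vehicle) was measured in yeast with a defined repair-gene alteration.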

[2] = NCI Yeast Anticancer Drug Screen. Data for the mec2-1 strain (AID 157); details: S. cerevisiae mec2-1 strain, stronger effect = higher value
Summary of the method: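 mec2-1 yeast strain, carrying an alteration in DNA damage repair or cell cycle control, was exposed to compounds; growth inhibition was measured relative to vehicle-treated controls.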

[3] = NCI Yeast Anticancer Drug Screen. Data for the sgs1 mgt1 strain (AID 161);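 note: 0% = growth of cultures given vehicle only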; details: S. cerevisiae sgs1 mgt1 strain, stronger effect = higher value
Summary of the method: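 Compounds are added to genetically altered yeast, and growth is compared with cultures given vehicle alone to give percent inhibition.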

[4] = NCI Yeast Anticancer Drug Screen. Data for the cln2 rad14 strain (AID 165);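 note: 0% = growth equal to vehicle treated cultures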; details: S. cerevisiae cln2 rad14 strain, stronger effect = higher value
Summary of the method: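 Yeast carrying cln2 and rad14 alterations (cell cycle control and DNA damage repair) were exposed to compounds. Growth inhibition was measured against vehicle-treated controls.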

[5] = NCI Yeast Anticancer Drug Screen. Data for the bub3 strain (AID 167); details: S. cerevisiae bub3 mutant strain, stronger effect = higher value
Summary of the method: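 Screening used yeast with an engineered genetic alteration affecting cell cycle control. Compound-exposed cultures were compared with vehicle cultures, and reduced growth was taken as inhibition.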

[6] = NCI Yeast Anticancer Drug Screen. Data for the mlh1 rad18 strain (AID 175); details: S. cerevisiae mlh1 rad18 strain growth inhibition, stronger effect = higher value
Summary of the method: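 Growth inhibition of the yeast strain was measured after compound exposure and expressed relative to vehicle-treated controls. The strain carries defined defects in DNA damage repair.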

[7] = at 5.0 µM (retest, dose inferred, filed as 0.5)
[8] = at 50.0 µM (retest, dose inferred, filed as 5.0)

SMILES	growth inhibition [1, 7]	growth inhibition [1, 8]	growth inhibition ([1]; at 50.0 µM)	growth inhibition [2, 7]	growth inhibition [2, 8]	growth inhibition ([2]; at 50.0 µM)	growth inhibition [3, 7]	growth inhibition [3, 8]	growth inhibition ([3]; at 50.0 µM)	growth inhibition [4, 7]	growth inhibition [4, 8]	growth inhibition ([4]; at 50.0 µM)	growth inhibition [5, 7]	growth inhibition [5, 8]	growth inhibition ([5]; at 50.0 µM)	growth inhibition [6, 7]	growth inhibition [6, 8]	growth inhibition ([6]; at 50.0 µM)
CC1(C)N([O-])[N+](=O)C1(C)Br (stereo unspecified)	23% (inactive)	15% (inactive)	-2.45% (inactive)	19% (inactive)	13% (inactive)	-10.3% (inactive)	21% (inactive)	24% (inactive)	-20.2% (inactive)	12% (inactive)	24% (inactive)	19.5% (inactive)	19% (inactive)	20% (inactive)	5.55% (inactive)	20% (inactive)	15% (inactive)	11.4% (inactive)
CC(=O)O[C@H]1CC[C@H]2[C@@H]3CC[C@H]4CC(=O)CC[C@@H]4[C@H]3CC[C@]12C	-2% (inactive)	-19% (inactive)	11% (inactive)	-2% (inactive)	-9% (inactive)	10.8% (inactive)	-2% (inactive)	-10% (inactive)	88.6% (active)	-14% (inactive)	-6% (inactive)	1.15% (inactive)	4% (inactive)	7% (inactive)	61.5% (inactive)	-1% (inactive)	-7% (inactive)	-1.35% (inactive)
CCCCCOC(=O)CCl	8% (inactive)	69% (inactive)	54.7% (inactive)	1% (inactive)	16% (inactive)	1.75% (inactive)	4% (inactive)	40% (inactive)	32.2% (inactive)	1% (inactive)	8% (inactive)	16.5% (inactive)	0% (inactive)	-5% (inactive)	-27.6% (inactive)	11% (inactive)	32% (inactive)	19.4% (inactive)
CC(=O)[CH-]C(=O)c1ccccc1.CC(=O)[CH-]C(=O)c1ccccc1.C[C@]12CCC(=O)C=C1CC[C@@H]1C2CC[C@@]2(C)C1CC[C@]2(C)[O-].C[C@]12CCC(=O)C=C1CC[C@@H]1C2CC[C@@]2(C)C1CC[C@]2(C)[O-].Cl.[Ti+4] (stereo partly specified)	33% (inactive)	76% (active)	86.8% (active)	26% (inactive)	87% (active)	85% (active)	37% (inactive)	93% (active)	84.8% (active)	13% (inactive)	72% (active)	86.1% (active)	39% (inactive)	94% (active)	84.5% (active)	37% (inactive)	90% (active)	81.2% (active)
Cc1cn(CC2C=CC(CS[As](C)C)O2)c(=O)[nH]c1=O (stereo unspecified)	7% (inactive)	75% (active)	69.7% (inactive)	1% (inactive)	83% (active)	92.2% (active)	4% (inactive)	98% (active)	94.8% (active)	0% (inactive)	95% (active)	72% (active)	0% (inactive)	45% (inactive)	53% (inactive)	-1% (inactive)	84% (active)	99.1% (active)
NC1=C(c2nc(-c3ccccc3)cs2)C(c2ccc(Br)cc2)c2c(c3ccccc3oc2=O)O1 (stereo unspecified)	5% (inactive)	99% (active)	0.8% (inactive)	6% (inactive)	100% (active)	29.2% (inactive)	7% (inactive)	99% (active)	17.2% (inactive)	3% (inactive)	99% (active)	42.4% (inactive)	4% (inactive)	99% (active)	28.8% (inactive)	6% (inactive)	99% (active)	46.1% (inactive)
Oc1c(Cl)c(Cl)c(Cl)c(Cl)c1Cl.[Cu+2]	23% (inactive)	98% (active)	88.5% (active)	18% (inactive)	99% (active)	89.8% (active)	31% (inactive)	98% (active)	81% (active)	8% (inactive)	99% (active)	92.8% (active)	11% (inactive)	97% (active)	89.5% (active)	15% (inactive)	96% (active)	88.6% (active)
COC1=C(C)C(=O)C2=C(C1=O)C(CO)N1C(C#N)C3CC4C(C1C2N1CCOC41)N3C (stereo unspecified)	39% (inactive)	51% (inactive)	75.8% (active) and 75.5% (active)	9% (inactive)	52% (inactive)	85.8% (active) and 89.7% (active)	20% (inactive)	47% (inactive)	77.3% (active) and 77.7% (active)	44% (inactive)	80% (active)	85.1% (active) and 85% (active)	19% (inactive)	76% (active)	83.2% (active) and 87.9% (active)	19% (inactive)	49% (inactive)	78.7% (active) and 81% (active)
C=CCCCCCCCCC(=O)O (tested in a mixture with another compound)	-3% (inactive)	12% (inactive)	23.1% (inactive)	-3% (inactive)	8% (inactive)	63.3% (inactive)	-9% (inactive)	27% (inactive)	53% (inactive)	6% (inactive)	72% (active)	96.8% (active)	-7% (inactive)	7% (inactive)	40.4% (inactive)	-7% (inactive)	48% (inactive)	83% (active)
CCCCCCCCCCCCCC(=O)O	-7% (inactive)	18% (inactive)	4.15% (inactive) and 34.9% (inactive)	11% (inactive)	63% (inactive)	7.2% (inactive) and -10.9% (inactive)	11% (inactive)	88% (active)	15.4% (inactive) and 27.3% (inactive)	1% (inactive)	20% (inactive)	66.5% (inactive) and 24.1% (inactive)	-7% (inactive)	29% (inactive)	57.7% (inactive) and 11.7% (inactive)	5% (inactive)	87% (active)	-6.2% (inactive) and 13.4% (inactive)
c1ccc(-c2ccccn2)nc1	-4% (inactive) and 2% (inactive)	76% (active) and 90% (active)	79.8% (active) and 81.1% (active)	0% (inactive) and 1% (inactive)	53% (inactive) and 61% (inactive)	70.9% (active) and 55.6% (inactive)	8% (inactive) and -2% (inactive)	74% (active) and 75% (active)	66% (inactive) and 77.8% (active)	4% (inactive) and -5% (inactive)	61% (inactive) and 51% (inactive)	29.1% (inactive) and 21.4% (inactive)	-23% (inactive) and 0% (inactive)	87% (active) and 86% (active)	82.5% (active) and 64.2% (inactive)	-3% (inactive) and 2% (inactive)	85% (active) and 84% (active)	68% (inactive) and 75.9% (active)
COC1NC(=O)NC(=O)C1=[N+]=[N-] (stereo unspecified)	-152% (inactive)	-50% (inactive)	31.6% (inactive)	-44% (inactive)	-39% (inactive)	9.25% (inactive)	-60% (inactive)	-33% (inactive)	1.3% (inactive)	-54% (inactive)	-55% (inactive)	27.6% (inactive)	-58% (inactive)	-55% (inactive)	-17.7% (inactive)	-120% (inactive)	-136% (inactive)	21.9% (inactive)
Cc1ccc2c[c]1[Hg][CH2]COS2(=O)=O	33% (inactive)	98% (active)	94.7% (active)	16% (inactive)	99% (active)	98% (active)	48% (inactive)	99% (active)	97.5% (active)	9% (inactive)	98% (active)	98.7% (active)	-2% (inactive)	99% (active)	99.2% (active)	24% (inactive)	97% (active)	98.2% (active)
Nc1ccc2cc(Br)ccc2c1	-11% (inactive)	26% (inactive)	75.5% (active)	-2% (inactive)	10% (inactive)	30.6% (inactive)	-10% (inactive)	11% (inactive)	46.6% (inactive)	-31% (inactive)	-9% (inactive)	31.1% (inactive)	-8% (inactive)	14% (inactive)	45.9% (inactive)	-16% (inactive)	20% (inactive)	57.4% (inactive)
NCCBr	0% (inactive)	-26% (inactive)	-8.5% (inactive) and -19.5% (inactive)	-1% (inactive)	1% (inactive)	-7.65% (inactive) and -21.2% (inactive)	-3% (inactive)	-4% (inactive)	6.55% (inactive) and -5.6% (inactive)	3% (inactive)	-3% (inactive)	-23.7% (inactive) and -8.9% (inactive)	-25% (inactive)	-6% (inactive)	-0.55% (inactive) and 1.2% (inactive)	4% (inactive)	-2% (inactive)	2.25% (inactive) and -0.05% (inactive)
N#CC(=C=N)N=C(F)C(C#N)=C(C#N)C#N	-1% (inactive)	68% (inactive)	87% (active)	-2% (inactive)	88% (active)	82.6% (active)	13% (inactive)	86% (active)	73.2% (active)	7% (inactive)	94% (active)	90.3% (active)	6% (inactive)	77% (active)	86.8% (active)	25% (inactive)	93% (active)	94.8% (active)
ClCCN(CCCl)CCN1c2ccccc2Sc2ccc3ccccc3c21	3% (inactive)	31% (inactive)	80% (active)	2% (inactive)	53% (inactive)	40% (inactive)	7% (inactive)	81% (active)	95.8% (active)	-7% (inactive)	18% (inactive)	70.9% (active)	-5% (inactive)	42% (inactive)	40.6% (inactive)	12% (inactive)	78% (active)	83.5% (active)
